Screening data (PubChem BioAssay)
Pf growth 96h: Primary qHTS for delayed death inhibitors of the malarial parasite plastid, 96 hour incubation | P. falciparum luciferase reporter growth, 96 h | Potency, µM (titrated, usually from 28.7 µM), inactives show at the top dose activity change, negative = inhibition, usual class: inhibitors | 6.9% of 320,000 active | AID 504834, 2011
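Readout is luminescence from an integrated firefly luciferase in P. falciparum. Red cells, 2% hematocrit and 0.05% parasitemia final, were cultured with compound through two parasite generations (96 hours) at 37 C, 5% CO2.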
Pf growth 48h: Primary qHTS for delayed death inhibitors of the malarial parasite plastid, 48 hour incubation; P. falciparum luciferase growth in erythrocytes, 48 h; Potency, µM (titrated, usually from 28.7 µM), inactives show at the highest dose activity change, negative = inhibition, hits mostly inhibitors; 5.9% of 310,000 active
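Luminescence readout; reporter = integrated firefly luciferase in P. falciparum. RBC culture at 2% hematocrit, 0.1% parasitemia final, 37 C/5% CO2; decreased signal taken as growth inhibition.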
HCV inhibitor: qHTS Assay for Inhibitors of Hepatitis C Virus (HCV). Huh7.5.1 HCVcc-Cre infection, luciferase reporter, 44 h. Potency, µM (top dose mostly 41.8 µM), without a hit: top-dose activity change, negative = inhibition, hits mostly inhibitors. 3.4% of 340,000 active. AID 651820, 2012
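Antiviral activity was scored by luciferase reporter output from cells infected with HCVcc-Cre (~0.5 moi) in presence of compound, 44 h infection period, cells seeded 1,000/well 4 h prior.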
AMA1-RON2 inh: qHTS for Inhibitors of AMA1-RON; Towards Development of Antimalarial Drug Lead: Primary Screen; AlphaScreen AMA1-biotinylated RON2 peptide binding; Potency, µM (series often up to 58.2 µM), for inactives: at the top dose activity change, negative = inhibition, most hits filed as inhibitors; 0.2% of 360,000 active; AID 720542, 2013;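 also: 0% = vehicle wells and -100% = peptide control; nearly all actives have a fitted effect of over 45% in size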
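AMA1 (3D7) with his tag at 25 nM final met compounds first, then biotinylated RON2 peptide at 25 nM; detection used donor plus acceptor beads, 10 µg/mL apiece, read by AlphaScreen after 30 min at room temperature.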
AmpC inh detg: qHTS Inhibitors of AmpC Beta-Lactamase (assay with detergent). P00811. AmpC hydrolysis of nitrocefin, absorbance 480 nm, 0.01% Triton. Potency, µM (highest dose often 114 µM), for the others: top-dose activity change, negative = inhibition, actives largely listed as inhibitors. 0.041% of 370,000 active. AID 485294, 2010;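 also: 0% = no-compound wells and -100% = no-enzyme wells; nearly all actives have a fitted effect of over 25% in size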
Target sequence (P00811 whole entry, looked up): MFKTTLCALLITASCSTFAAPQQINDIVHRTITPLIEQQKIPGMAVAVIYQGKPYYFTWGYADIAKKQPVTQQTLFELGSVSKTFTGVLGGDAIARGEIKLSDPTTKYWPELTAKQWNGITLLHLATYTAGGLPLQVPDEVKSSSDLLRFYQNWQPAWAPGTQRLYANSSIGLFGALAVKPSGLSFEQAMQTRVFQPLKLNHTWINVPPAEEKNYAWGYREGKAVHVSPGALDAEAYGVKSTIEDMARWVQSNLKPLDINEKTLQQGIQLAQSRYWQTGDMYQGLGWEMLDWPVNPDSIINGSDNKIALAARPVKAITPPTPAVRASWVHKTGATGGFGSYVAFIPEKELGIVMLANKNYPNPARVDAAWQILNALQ
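AmpC (5.3 nM in the dispensed reagent) in 20 mM phosphate pH 7.0 with 0.01% (detergent screen) or 0.0001% Triton X-100 was preincubated with compounds for 15 min at room temperature. Nitrocefin was then added from an 800 uM solution, and hydrolysis was followed at 480 nm.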
AmpC inh no detg: qHTS Inhibitors of AmpC Beta-Lactamase (assay without detergent). AmpC nitrocefin hydrolysis, absorbance 480 nm, 0.0001% Triton. Potency, µM (top dose mostly 57.1 µM), inactives show top-dose activity change, negative = inhibition, actives largely listed as inhibitors. 0.52% of 330,000 active. AID 485341, 2010;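 also: plate controls were no compound for no effect and no enzyme for full effect; nearly all actives have a fitted effect of over 20% in size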
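20 mM phosphate pH 7.0 + 0.01% (detergent screen) or 0.0001% Triton X-100; 5.3 nM AmpC reagent; cpd preinc 15 min RT; nitrocefin (800 uM stock) to start; A480 q20 s × 4 min; Activity was normalised to no-enzyme and no-compound control wells.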
Active calls of the source: *; ? = inconclusive; nt = not tested or not shown; [ ] = another dose, or the depositor's remark. A selection: hits, their analogues and other compounds. The true share with any hit is near 11%. Calls follow the shape of the dose curve; as a rule, active = well fitted curve in the direction sought with a large enough effect; inconclusive = small, poorly fitted or top-dose-only effect, or another doubt; inactive = no such curve, though single readings can be large; an effect the other way counts as inactive or inconclusive. Unless noted, % is scaled to controls: 0 for no effect and ±100 for the full control effect; potency is read from the fitted curve at half-maximal effect.

SMILES	Pf growth 96h	Pf growth 48h	HCV inhibitor	AMA1-RON2 inh	AmpC inh detg	AmpC inh no detg
O=C(O)CSC1CC(=O)N(c2ccc(F)cc2)C1=O (stereo not drawn)	nt	nt	nt	-10%	nt	nt
COc1cccc(NC(=O)C2CCN(Cc3cnn(-c4ccccc4)c3-n3cccc3)CC2)c1	?	nt	11µM*	-15%	?	59%
Fc1ccc2[nH]c3c(N4CCc5ccccc5C4)ncnc3c2c1	1.9µM*	2.9µM*	5µM*	7%	-8%	-43%
O=C(Oc1ccccc1F)c1nc(SCc2ccccc2F)ncc1Cl	nt	nt	nt	nt	-1%	nt
CC1(C)Cc2c(sc3[nH]c(=S)n(Cc4ccco4)c(=O)c23)CO1	2.6µM*	-7%	13%	46%	2%	-17%
Cc1ccc(-c2nc(C)c(CCNS(=O)(=O)c3ccccc3F)s2)cc1	nt	nt	nt	nt	3%	nt
O=C(c1cccc(Cl)c1)N1CCC(c2nc3c(nnn3Cc3ccc(F)cc3F)c(=O)[nH]2)CC1	nt	nt	nt	nt	0%	nt
Cc1sc2nc(-c3cccnc3)nc(Cl)c2c1-c1ccccc1	?	8.3µM*	?	-12%	?	4%
CCOc1nc(N=C(N)N)nc2c(C)cccc12	0.59µM*	8.3µM*	?	-14%	3%	-14%
Cc1noc(C)c1COc1ccccc1C(=O)NC1CCC(C)CC1 (stereo not drawn)	4.1µM*	?	5%	13%	11%	54%
CCOC(=O)CCCCC(=O)c1[nH]c(=O)[nH]c1Cn1ccnc1	nt	0.47µM*	14%	-5%	-3%	-18%
COC(=O)c1ccccc1NC(=O)NCc1ccc2c(c1)CCN2C(=O)c1ccccc1	nt	nt	nt	nt	17%	nt
Cc1ccc(NC(=O)Cn2nnc(C(=O)NCCc3ccccc3)c2N)cc1	nt	nt	nt	nt	4%	nt
O=C(CN1C(=O)COc2ccccc21)NCCN1CCC(Cc2ccccc2)CC1	?	nt	22µM*	-4%	1%	44%
CCOC(=O)N1CCc2c(sc3nc(SC(C)C)n(N)c(=O)c23)C1	12µM*	?	7%	-17%	-7%	28%
Cc1nc(NC2=NCN(C3CCCCC3C)CN2)nc2ccccc12 (stereo not drawn)	?	13µM*	-24%	nt	-4%	-15%
O=C(Nc1ccc(Oc2ccccc2)nc1)C1CCCCN1Cc1ccc(O)cc1 (stereo not drawn)	?	?	nt	nt	1%	-1%
CCOC(=O)C1=CC[C@@H](c2cccc(C)c2)N(S(=O)(=O)c2ccc(C)cc2)[C@H]1C(=O)OCC	?	?	?	-9%	4%	52%
Cc1nc2c(cnn2-c2ccccc2Cl)c(=O)n1-c1ccc(N2CCC(C)CC2)cc1	9%	nt	13µM*	-8%	6%	11%
CCOc1ccc(NC(=O)CN2C(=O)c3ccccc3Sc3ccc(C(=O)OC)cc32)cc1	nt	nt	nt	nt	6%	nt
C1CCCN(C2CCNCC2)CC1	?	0%	-30%	-10%	-13%	-11%
O=C(N/N=C/C(Cl)=C/c1ccccc1)c1ccccn1	?	-45%	8%	88%	0%	-13%
COc1ccc(C(=O)NNC(=O)Cc2ccc(Cl)cc2)cc1	?	3%	23%	85%	-6%	-13%
CC(C)(C)OC(=O)NCCCC[C@@H](C(=O)NCCCCCCCCCCC(=O)N1CCN(C(=O)OC(C)(C)C)CC1)n1cc(CCCC(=O)O)nn1	5.9µM*	7.4µM*	17%	4%	2%	220%
Cn1c2c(c3ccccc31)CCN1CCC[C@]21c1ccccc1	8.3µM*	1%[0.00184 µM]	?	-30%	-4%	65%
SMILES	Pf growth 96h	Pf growth 48h	HCV inhibitor	AMA1-RON2 inh	AmpC inh detg	AmpC inh no detg
Oc1ccccc1/C=N/NC(=S)NCCc1ccccc1	?	?	11µM*	62%	-10%	-42%
COc1ccc(OC)c(CCNC(=O)C(=O)Nc2ccc3nc4n(c(=O)c3c2)CCCCC4)c1	4%	4.1µM*	?	17%	15%	69%
CCOC(=O)c1cc(C#N)c(SCc2cccc3ccccc23)nc1C	9.3µM*	nt	-43%	7%	-2%	-3%
Cc1ccc(/C=C/c2onc(C)c2S(=O)(=O)N2CCC(C(=O)N3CCC(N(C)C(C)C)CC3)CC2)cc1	nt	nt	nt	nt	-5%	nt
O=C(O)c1ccc2c(=O)[nH]c(CCl)nc2c1	13µM*	?	14%	57%	5%	-8%
COc1ccc2oc(C)c(C(N)=O)c2c1	-23%	9%	-2%	-3%	-3%	-8%
CCOc1ccc(NC(=O)Cn2c(=O)n(CCC(=O)NCCc3ccccc3)c(=O)c3ccccc32)cc1	nt	nt	nt	nt	2%	nt
COc1ccccc1-c1nc2c(c(SCC(=O)Nc3ccccc3F)n1)Cc1c(CO)cnc(C)c1O2	nt	nt	nt	nt	5%	nt
CC(=O)N1c2ccccc2Oc2cc3ccccc3cc21	?	1.9µM*	12%	0%	?	-18%
Cc1cccc(C)c1NC(=O)Cn1c(=O)n(CCC(=O)NCc2ccc3c(c2)OCO3)c(=O)c2sccc21	nt	nt	nt	nt	13%	nt
O=C(CN(Cc1ccccc1F)S(=O)(=O)c1ccc(Cl)cc1)NCCC1=CCCCC1	12µM*	?	-27%	-2%	0%	1%
CCCCOC(=O)C1=C(C)Nc2ncnn2C1c1cc(OC)ccc1OC (stereo not drawn)	41%	8%	6%	-6%	-1%	3%
COc1ccc(CCNC(=O)CN(C)S(=O)(=O)c2ccc3c(c2)CCC(=O)N3)cc1OC	-15%	nt	20%	4%	5%	6%
COc1nc(-c2ccccc2)ncc1S(=O)(=O)c1ccccc1	?	?	?	15%	4%	-8%
O=c1nc(-c2ccccc2)cc(C(F)(F)F)[nH]1	?	?	7%	-5%	-13%	-19%
CCOc1ccc(NC(=O)N2CCC(n3nnc4ccccc43)CC2)cc1	6%	?	-12%	11%	-7%	-15%
